We go through 33 sequences from paper PMC5869772, “Quantitative profiling of BATF family proteins/JUNB/IRF hetero-trimers using Spec-seq”.

The first experiment concerns the target T1, BATF;JUNB (human;human, UniProt Q16520;P17275 1-125;148-347, |).
T1 sequence 1: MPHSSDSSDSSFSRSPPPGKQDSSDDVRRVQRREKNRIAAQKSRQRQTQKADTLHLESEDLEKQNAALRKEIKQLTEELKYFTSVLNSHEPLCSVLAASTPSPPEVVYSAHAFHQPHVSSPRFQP
T1 sequence 2: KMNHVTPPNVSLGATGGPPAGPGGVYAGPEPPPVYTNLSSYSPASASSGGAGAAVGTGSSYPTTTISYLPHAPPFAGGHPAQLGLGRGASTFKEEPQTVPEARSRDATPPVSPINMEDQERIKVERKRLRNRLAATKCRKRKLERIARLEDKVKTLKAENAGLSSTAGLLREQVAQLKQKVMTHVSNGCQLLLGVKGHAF
In words: Spec-seq (EMSA and sequencing of bound and unbound bands); 100 nM BATFx-JUNB, 1 uM dsDNA library, 50 mM K acetate, 20 mM Tris-acetate, 10 mM Mg acetate, 100 ug/ml BSA, pH 7.9, 10% glycerol, 30 min on ice; native 9% PAGE at 4 C; low values mean tight binding. To be noted: protein: recombinant;recombinant; tags: N-terminal mCherry-TEV, cleaved off;C-terminal 6His; copies: 1;1; dsDNA, one strand shown. The essentials:
(§1)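 The protein, at 100 nM, was incubated with 1 μM double-stranded degenerate DNA library for 30 min on ice in NEB Cutsmart buffer with 10% glycerol, then resolved by native 9% PAGE at 4 °C. Excised bound and unbound bands were PCR-barcoded and Illumina-sequenced, and each sequence's relative binding energy in kT is −ln of its bound/unbound read-count ratio.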
Take “GATAGTCTCATTTTCACCCCGTGAAATGAGTCACTTGTTCCATTACAGTATCTGT”: the binding signal was -0.822 kT.

For “GATAGTCTCATTTTCACCCCGTGAAAATCAGTCATTGTTCCATTACAGTATCTGT”, the binding signal is -0.547 kT.

Consider “GATAGTCTCATTTTCACCCCGTGAAATTAAGTCATTGTTCCATTACAGTATCTGT”, for which the binding signal is -0.398 kT.

Consider “GATAGTCTCATTTTCACCCCGTGAAATGACTCAGTTGTTCCATTACAGTATCTGT”, for which the binding signal was -0.786 kT.

In the case of “GATAGTCTCATTTTCACCCCGTGAAAGTGAGTCATTGTTCCATTACAGTATCTGT”, the binding signal is -1.22 kT.

Take “GATAGTCTCATTTTCACCCCGTGAAATGAGTCTTTTGTTCCATTACAGTATCTGT”: the binding signal was found to be 0.0504 kT.

In the case of “GATAGTCTCATTTTCACCCCGTGAAAAGACTCATTTGTTCCATTACAGTATCTGT”, the binding signal was 0.016 kT.

“GATAGTCTCATTTTCACCCCGTGAAAGGGAGTCATTGTTCCATTACAGTATCTGT”: the binding signal was -0.148 kT.

For “GATAGTCTCATTTTCACCCCGTGAAATTCAGTCATTGTTCCATTACAGTATCTGT”, the binding signal was -0.317 kT.

Consider “GATAGTCTCATTTTCACCCCGTGAAATGAGTTATTTGTTCCATTACAGTATCTGT”, for which the binding signal came out at 0.153 kT.

In the case of “GATAGTCTCATTTTCACCCCGTGAAATGAGTCGGTTGTTCCATTACAGTATCTGT”, the binding signal turned out to be 0.0858 kT.

In the case of “GATAGTCTCATTTTCACCCCGTGAAATGAGTTAATTGTTCCATTACAGTATCTGT”, the binding signal amounted to 0.138 kT.

On to “GATAGTCTCATTTTCACCCCGTGAAATGAGTAACTTGTTCCATTACAGTATCTGT”, for which the binding signal is -0.237 kT.

Regarding “GATAGTCTCATTTTCACCCCGTGAAATGACCCAATTGTTCCATTACAGTATCTGT”, the binding signal amounted to 0.427 kT.

With “GATAGTCTCATTTTCACCCCGTGAAAATGTGTCATTGTTCCATTACAGTATCTGT”, the binding signal is -0.713 kT.

On to “GATAGTCTCATTTTCACCCCGTGAAATTAGTCATTTGTTCCATTACAGTATCTGT”, for which the binding signal is -0.885 kT.

As for “GATAGTCTCATTTTCACCCCGTGAAATGACTCGGTTGTTCCATTACAGTATCTGT”, the binding signal was -0.246 kT.

For “GATAGTCTCATTTTCACCCCGTGAAAATAAGTCATTGTTCCATTACAGTATCTGT”, the binding signal is -0.448 kT.

For “GATAGTCTCATTTTCACCCCGTGAAATGACTCTCTTGTTCCATTACAGTATCTGT”, the binding signal was found to be 0.11 kT.

Turning to “GATAGTCTCATTTTCACCCCGTGAAATGGGTCATTTGTTCCATTACAGTATCTGT”, the binding signal came out at 0.293 kT.

For the sequence “GATAGTCTCATTTTCACCCCGTGAAATGGAGTCATTGTTCCATTACAGTATCTGT”, the binding signal was -0.329 kT.

In the case of “GATAGTCTCATTTTCACCCCGTGAAATGAGTGAATTGTTCCATTACAGTATCTGT”, the binding signal was 0.0809 kT.

As for “GATAGTCTCATTTTCACCCCGTGAAATGACTAACTTGTTCCATTACAGTATCTGT”, the binding signal was -0.35 kT.

Regarding “GATAGTCTCATTTTCACCCCGTGAAATGACTCCCTTGTTCCATTACAGTATCTGT”, the binding signal came out at 0.214 kT.

As for “GATAGTCTCATTTTCACCCCGTGAAACTGAGTCATTGTTCCATTACAGTATCTGT”, the binding signal is -1.39 kT.

As for “GATAGTCTCATTTTCACCCCGTGAAATGACGCCATTGTTCCATTACAGTATCTGT”, the binding signal was -0.429 kT.

“GATAGTCTCATTTTCACCCCGTGAAATGAGACAATTGTTCCATTACAGTATCTGT”: the binding signal was 0.693 kT.

As to “GATAGTCTCATTTTCACCCCGTGAAATGACTCCGTTGTTCCATTACAGTATCTGT”, the binding signal was 0.0406 kT.

Turning to “GATAGTCTCATTTTCACCCCGTGAAACTGCGTCATTGTTCCATTACAGTATCTGT”, the binding signal is -0.647 kT.

As for “GATAGTCTCATTTTCACCCCGTGAAATTGGGTCATTGTTCCATTACAGTATCTGT”, the binding signal came out at 0.183 kT.

Turning to “GATAGTCTCATTTTCACCCCGTGAAATGACTCTATTGTTCCATTACAGTATCTGT”, the binding signal is -0.0428 kT.

As for “GATAGTCTCATTTTCACCCCGTGAAATGAGTCAGTTGTTCCATTACAGTATCTGT”, the binding signal was -0.773 kT.

Regarding “GATAGTCTCATTTTCACCCCGTGAAATGACTCCATTGTTCCATTACAGTATCTGT”, the binding signal was -0.151 kT.

In a further experiment the target is T2, BATF2 (bZIP);JUNB (human;human, UniProt Q8N1L9;P17275 1-142;148-347, |).
T2 sequence 1: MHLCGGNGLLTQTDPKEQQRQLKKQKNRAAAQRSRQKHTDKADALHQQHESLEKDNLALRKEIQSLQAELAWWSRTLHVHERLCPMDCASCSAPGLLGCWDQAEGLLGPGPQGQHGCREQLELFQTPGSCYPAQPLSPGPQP
T2 sequence 2: T1 sequence 2
Described as above. To be noted: protein: recombinant;recombinant; tags: N-terminal mCherry-TEV, cleaved off;C-terminal 6His; copies: 1;1; dsDNA, one strand shown. The essentials:
as §1
Regarding “GATAGTCTCATTTTCACCCCGTGAAATGAGTCACTTGTTCCATTACAGTATCTGT”, the binding signal is -0.342 kT.

Take “GATAGTCTCATTTTCACCCCGTGAAAATCAGTCATTGTTCCATTACAGTATCTGT”: the binding signal was 0.0501 kT.

As for “GATAGTCTCATTTTCACCCCGTGAAATTAAGTCATTGTTCCATTACAGTATCTGT”, the binding signal is -0.048 kT.

As to “GATAGTCTCATTTTCACCCCGTGAAATGACTCAGTTGTTCCATTACAGTATCTGT”, the binding signal was -0.202 kT.

Turning to “GATAGTCTCATTTTCACCCCGTGAAAGTGAGTCATTGTTCCATTACAGTATCTGT”, the binding signal was -0.978 kT.

On to “GATAGTCTCATTTTCACCCCGTGAAATGAGTCTTTTGTTCCATTACAGTATCTGT”, for which the binding signal came out at 1.04 kT.

In the case of “GATAGTCTCATTTTCACCCCGTGAAAAGACTCATTTGTTCCATTACAGTATCTGT”, the binding signal is 0.734 kT.

Turning to “GATAGTCTCATTTTCACCCCGTGAAAGGGAGTCATTGTTCCATTACAGTATCTGT”, the binding signal came out at 0.485 kT.

For the sequence “GATAGTCTCATTTTCACCCCGTGAAATTCAGTCATTGTTCCATTACAGTATCTGT”, the binding signal amounted to 0.285 kT.

For the sequence “GATAGTCTCATTTTCACCCCGTGAAATGAGTTATTTGTTCCATTACAGTATCTGT”, the binding signal was 0.843 kT.

For the sequence “GATAGTCTCATTTTCACCCCGTGAAATGAGTCGGTTGTTCCATTACAGTATCTGT”, the binding signal stood at 1.07 kT.

Regarding “GATAGTCTCATTTTCACCCCGTGAAATGAGTTAATTGTTCCATTACAGTATCTGT”, the binding signal came out at 0.697 kT.

Regarding “GATAGTCTCATTTTCACCCCGTGAAATGAGTAACTTGTTCCATTACAGTATCTGT”, the binding signal came to 0.714 kT.

Regarding “GATAGTCTCATTTTCACCCCGTGAAATGACCCAATTGTTCCATTACAGTATCTGT”, the binding signal is 0.768 kT.

“GATAGTCTCATTTTCACCCCGTGAAAATGTGTCATTGTTCCATTACAGTATCTGT”: the binding signal was -0.258 kT.

Take “GATAGTCTCATTTTCACCCCGTGAAATTAGTCATTTGTTCCATTACAGTATCTGT”: the binding signal is -0.599 kT.

Consider “GATAGTCTCATTTTCACCCCGTGAAATGACTCGGTTGTTCCATTACAGTATCTGT”, for which the binding signal amounted to 0.589 kT.

As to “GATAGTCTCATTTTCACCCCGTGAAAATAAGTCATTGTTCCATTACAGTATCTGT”, the binding signal is -0.0249 kT.

Consider “GATAGTCTCATTTTCACCCCGTGAAATGACTCTCTTGTTCCATTACAGTATCTGT”, for which the binding signal came to 0.738 kT.

With “GATAGTCTCATTTTCACCCCGTGAAATGGGTCATTTGTTCCATTACAGTATCTGT”, the binding signal was 0.704 kT.

“GATAGTCTCATTTTCACCCCGTGAAATGGAGTCATTGTTCCATTACAGTATCTGT”: the binding signal was 0.239 kT.

For the sequence “GATAGTCTCATTTTCACCCCGTGAAATGAGTGAATTGTTCCATTACAGTATCTGT”, the binding signal is 0.83 kT.

Consider “GATAGTCTCATTTTCACCCCGTGAAATGACTAACTTGTTCCATTACAGTATCTGT”, for which the binding signal is 0.462 kT.

“GATAGTCTCATTTTCACCCCGTGAAATGACTCCCTTGTTCCATTACAGTATCTGT”: the binding signal turned out to be 0.862 kT.

On to “GATAGTCTCATTTTCACCCCGTGAAACTGAGTCATTGTTCCATTACAGTATCTGT”, for which the binding signal was -0.852 kT.

“GATAGTCTCATTTTCACCCCGTGAAATGACGCCATTGTTCCATTACAGTATCTGT”: the binding signal was 0.257 kT.

Regarding “GATAGTCTCATTTTCACCCCGTGAAATGAGACAATTGTTCCATTACAGTATCTGT”, the binding signal came out at 1.52 kT.

As to “GATAGTCTCATTTTCACCCCGTGAAATGACTCCGTTGTTCCATTACAGTATCTGT”, the binding signal turned out to be 0.724 kT.

As to “GATAGTCTCATTTTCACCCCGTGAAACTGCGTCATTGTTCCATTACAGTATCTGT”, the binding signal is -0.164 kT.

“GATAGTCTCATTTTCACCCCGTGAAATTGGGTCATTGTTCCATTACAGTATCTGT”: the binding signal is 0.516 kT.

In the case of “GATAGTCTCATTTTCACCCCGTGAAATGACTCTATTGTTCCATTACAGTATCTGT”, the binding signal turned out to be 0.602 kT.

“GATAGTCTCATTTTCACCCCGTGAAATGAGTCAGTTGTTCCATTACAGTATCTGT”: the binding signal is -0.0533 kT.

“GATAGTCTCATTTTCACCCCGTGAAATGACTCCATTGTTCCATTACAGTATCTGT”: the binding signal was determined as 0.566 kT.
